The test is described as follows: compound effects on differentiated 3T3-L1 adipocyte viability – cell-based, 3T3-L1 adipocytes, calcein-AM fluorescence, 48 h, basal, profiling panel (AID 1163). Also: test concentration not given here. The settings on record: 3T3-L1 adipocytes viability, higher = more signal.
Turning to `CO[C@H]1COC(=O)CC=C[C@H](C)[C@H](OC)COC(=O)[C@@H](C)NC(=O)CC=C[C@@H]1C`, the z-score is 0.269. In the case of `CCOC(=O)[C@H](Cc1ccccc1)NC(=O)CCC1CC(OC(=O)NCCc2ccc(F)cc2)CC2(CCCC(COC(=O)NCc3cccc(C(F)(F)F)c3)O2)O1` (stereo partly specified) it was 0.15; in that of `CCOC(=O)NN=C1C[C@@H](O)[C@@H](O)[C@@H]2[C@@H]3C(=O)N(c4ccc(F)cc4F)C(=O)[C@@H]3CC[C@H]12`, 1.01; in that of `C[C@]12CCC3c4ccc(OCC5CO5)cc4CCC3C1CC[C@@H]2O` (stereo partly specified), 0.277. The figure for `CCOC(=O)CCN1C(=O)[C@H]2[C@H]3[C@H](O)[C@H](O)CC(=NOCC=C(C)CCC=C(C)C)[C@@H]3CC[C@H]2C1=O` is -0.218. As for `CCOC(=O)[C@H](Cc1ccccc1)NC(=O)CCC1CC(OC(=O)NCc2cccc3ccccc23)CC2(CCCC(COC(=O)NCCOc3ccccc3)O2)O1` (stereo partly specified), the z-score is 0.0331. Regarding `CCOC(=O)[C@H](Cc1ccccc1)NC(=O)CCC1CC(OC(=O)NCc2ccc3c(c2)OCO3)CC2(CCCC(COC(=O)NCCc3ccc(Cl)cc3)O2)O1` (stereo partly specified), the z-score is 0.71. Consider `O=C(NN=C1C[C@@H](O)[C@@H](O)[C@@H]2[C@@H]3C(=O)N(Cc4ccccc4)C(=O)[C@@H]3CC[C@H]12)OCc1ccccc1`, for which the z-score is 0.52.

For the compound `C[C@@H]1CC[C@H]2C(=O)O[C@@H](CN=[N+]=[N-])CN2[C@H]1c1ccc(Br)cc1`, the z-score is 0.254. In the case of `COC(=O)CC=C[C@@H](C)[C@@H](C=NOC[C@@H](O)[C@H]1O[C@@H]2OC(C)(C)O[C@@H]2[C@H]1O)OC` it was 0.0495; in that of `CC(CCN1CCCc2nc(C)c(C)cc21)=NO[C@H](C)c1cn([C@@H]2COC[C@H]2O)nn1`, -0.563. In the case of `CC(C)(C)N1C(=O)[C@H]2[C@H]3[C@H](O)[C@H](O)CC(=NNC(=O)OCc4ccccc4)[C@@H]3CC[C@H]2C1=O` it was -0.166. Regarding `COc1cccc([C@H]2Oc3ccc(OC)cc3C(=NO[C@@H](C)c3cc(-c4c(C)cc(C)cc4C)no3)[C@@H]2O)c1`, the z-score was -0.583.

Turning to `O=C1C2=CC[C@H]3C(=O)N(C[C@@H]4CCCO4)C(=O)[C@H]3[C@H]2[C@H](O)[C@@H]2O[C@H]12`, the z-score is -0.579. Regarding `CCOC(=O)[C@H](Cc1ccccc1)NC(=O)CCC1CC(OC(=O)NCc2cccc3ccccc23)CC2(CCCC(COC(=O)NCCc3ccc(Cl)cc3)O2)O1` (stereo partly specified), the z-score was 0.595.

For `COC(=O)[C@H](C)NC(=O)CCC1CC(OC(=O)NCc2cccc3ccccc23)CC2(CCCC(COC(=O)NCc3cccc(C(F)(F)F)c3)O2)O1` (stereo partly specified), the z-score was -0.508. With `COC(=O)[C@H](C)NC(=O)CCC1CC(OC(=O)NCc2cccc3ccccc23)CC2(CCCC(COC(=O)NCCOc3ccccc3)O2)O1` (stereo partly specified), the z-score is 0.151. In the case of `CCOC(=O)CCN1C(=O)[C@H]2[C@H]3[C@H](O)[C@H](O)CC(=O)[C@@H]3CC[C@H]2C1=O` it was 0.314; in that of `C#CCCCON=C1[C@H]2CCn3c(=O)n(Cc4cc5c(cc4Cl)OCO5)c(=O)n3[C@H]2[C@H](O)[C@@H]2O[C@H]12`, -0.237; in that of `COC(=O)[C@H](C)NC(=O)CCC1CC(OC(=O)NCCc2ccc(F)cc2)CC2(CCCC(COC(=O)NCCc3ccccc3OC)O2)O1` (stereo partly specified), -0.825. The figure for `CCOC(=O)[C@H](Cc1ccccc1)NC(=O)CCC1CC(OC(=O)NCc2ccc3c(c2)OCO3)CC2(CCCC(COC(=O)NCCOc3ccccc3)O2)O1` (stereo partly specified) is -0.317; for `CCOC(=O)CCN1C(=O)[C@H]2[C@H]3[C@H](O)[C@H](O)CC(=NNC(=O)OCC)[C@H]3CC[C@H]2C1=O` it is 0.895. The figure for `CCN1C(=O)[C@H]2[C@H]3[C@H](O)[C@H](O)CC(=NOCC[C@@H]4C=C[C@H](OC(C)=O)[C@@H](COC(C)=O)O4)[C@@H]3CC[C@H]2C1=O` is -0.286; for `O=C1C2=CC[C@H]3C(=O)N(c4ccc(F)cc4F)C(=O)[C@H]3[C@H]2[C@H](O)[C@@H]2O[C@H]12` it is -0.438.

`COc1ccc(O[C@H]2C=C[C@@H](c3ccccc3)O[C@@H]2COC(=O)CCC(C)=NOC[C@@H](O)COCc2ccco2)cc1`: the z-score is 0.651. Regarding `O=C1C[C@@H](O)[C@@H](O)[C@@H]2[C@@H]3C(=O)N(C4CCCCC4)C(=O)[C@@H]3CC[C@@H]12`, the z-score is 0.0679. With `CC(CCC(=O)OC[C@H]1O[C@H](C#Cc2ccccc2)C=C[C@@H]1Oc1ccc(C)cc1)=NOC[C@@H](C)[C@H](OCc1ccccc1)C(C)C`, the z-score is 0.0487.

For the compound `CC(C)CON=C1C[C@@H](O)[C@@H](O)[C@@H]2[C@@H]3C(=O)N([C@@H](C)c4ccccc4)C(=O)[C@@H]3CC[C@@H]12`, the z-score is -0.63. Take `O=C1[C@H]2[C@H]3[C@H](O)[C@H](O)CC(=NO[C@@H]4O[C@H](CO)[C@@H](O)[C@H](O)[C@H]4O)[C@H]3CC[C@H]2C(=O)N1c1ccc(F)cc1F`: the z-score was 0.528. In the case of `COC(=O)[C@@H]1CC[C@H](C)[C@@H](c2ccc(C)cc2)N1C(=O)c1ccc(C=NOC[C@H]2O[C@H](c3ccccc3)C=C[C@@H]2Oc2ccc(OC)cc2)cc1`, the z-score is -0.36. `COC(=O)CC=C[C@@H](C)[C@@H](C=NOC[C@@H](O)COCc1ccco1)OC`: the z-score is -0.921.

`CC(C)(C)N1C(=O)[C@H]2[C@H]3[C@H](O)[C@H](O)CC(=NOC[C@@H](O)COCc4ccco4)[C@@H]3CC[C@H]2C1=O`: the z-score is 0.935. Turning to `C#CCCCON=C1C[C@@H](O)[C@@H](O)[C@@H]2[C@@H]3C(=O)N(C[C@@H]4CCCO4)C(=O)[C@@H]3CC[C@H]12`, the z-score was -0.614. The figure for `CCOC(=O)[C@H](CC(C)C)NC(=O)CCC1CC(OC(=O)NCCc2ccc(F)cc2)CC2(CCCC(COC(=O)NCCOC)O2)O1` (stereo partly specified) is -1.02; for `CCOC(=O)[C@H](Cc1ccccc1)NC(=O)CCC1CC(OC(=O)NCCc2ccc(F)cc2)CC2(CCCC(COC(=O)NCCC(C)C)O2)O1` (stereo partly specified) it is -0.567. Consider `CC(C)=CCCC(C)=CCON=C1C[C@@H](O)[C@@H](O)[C@@H]2[C@@H]3C(=O)N(C4CCCCC4)C(=O)[C@@H]3CC[C@H]12`, for which the z-score is -0.735.

Values taken from PubChem BioAssay.
